According to PubChem BioAssay (EPA / NIEHS):
The source made the active and inactive calls. How the source made its calls: active means hit-call score of the fitted dose curve at least 0.9, where 1 is the maximum; inactive means score below 0.9.

Key:
[1] = biological target: Bile acid receptor (Homo sapiens) (UniProt Q96RI1); assay: ATG_IR1_CIS: Attagene CIS-FACTORIAL HepG2 Assay for human Nuclear Receptor Subfamily 1 Group H Member 4 (NR1H4), IR1 submotif (AID 2282946); conditions: IR1 reporter transcription, actives raise or lower the signal
In short: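 HepG2 cells transiently transfected with multiple cis-promoter-driven reporter units to measure endogenous transcription factor activity; 24 h exposure. Reporter mRNA read by RT-PCR, FAM labelling, HpaI digestion and capillary electrophoresis. Bidirectional fit versus DMSO.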

[2] = ATG_GRE_CIS: Attagene CIS-FACTORIAL HepG2 Assay for human Glucocorticoid Response Elements (GRE) (AID 2282947); conditions: HepG2 GRE cis-reporter, Attagene multiplex mRNA; actives raise or lower the signal
In short: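 Transiently transfected HepG2 cells carrying GRE cis-reporter units (endogenous TF activity) dosed 24 h; reporter mRNA quantified by RT-PCR, 6-FAM labelling, HpaI digestion and capillary electrophoresis. Bidirectional fit versus DMSO baseline.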

[3] = ATG_ISRE_CIS: Attagene CIS-FACTORIAL HepG2 Assay for human Interferon Regulatory Factor 1 (IRF1) binding to an Interferon-Stimulated Response Element (ISRE) (AID 2282948); conditions: HepG2 ISRE cis-reporter (Attagene), mRNA transcription readout; actives raise or lower the signal
In short: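 Transiently transfected HepG2 cells carrying cis-element reporter units, dosed 24 hours. Reporter mRNA quantified by RT-PCR, fluorescent primer extension, HpaI digestion and capillary electrophoresis. Bidirectional fitting relative to DMSO.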

[4] = ATG_M_32_CIS: Attagene CIS-FACTORIAL HepG2 Assay for M32 Transcription Factor (Internal Marker) (AID 2282949); conditions: HepG2 Attagene cis-factorial M32 reporter, mRNA; actives raise or lower the signal;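 further: background control marker of the multiplexed CIS panel rather than a real target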
In short: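 HepG2 cells transiently transfected with multiplexed cis-regulated reporter units, dosed 24 h. Reporter mRNA quantified by RT-PCR, 6-FAM labelling, HpaI digestion and capillary electrophoresis; bidirectional fit vs DMSO.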

[5] = ATG_M_06_CIS: Attagene CIS-FACTORIAL HepG2 Assay for M06 Transcription Factor (Internal Marker) (AID 2282950); conditions: HepG2 Attagene CIS-FACTORIAL M06 internal marker reporter; actives raise or lower the signal
In short: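 Fluorescence-labelled RT-PCR products from cis-promoter reporter units, cut with HpaI and resolved by capillary electrophoresis, give the signal. Cells are human HepG2, dosed for 24 h. Serves as background control, fitted relative to DMSO.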

[6] = biological target: Hypoxia-inducible factor 1-alpha (Homo sapiens) (UniProt Q16665); assay: ATG_HIF1a_CIS: Attagene CIS-FACTORIAL HepG2 Assay for human Hypoxia Inducible Factor 1 (HIF1A) (AID 2282951); conditions: HepG2 Attagene cis-factorial HIF1a reporter transcription; actives raise or lower the signal
In short: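 Measures endogenous transcription-factor activity through cis-regulated reporter mRNA in HepG2. Cells dosed 24 h; transcripts quantified by RT-PCR with 6-FAM-labelled products separated by capillary electrophoresis; DMSO serves as negative control.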

[7] = biological target: Hepatocyte nuclear factor 6 (Homo sapiens) (UniProt Q9UBC0); assay: ATG_HNF6_CIS: Attagene CIS-FACTORIAL HepG2 Assay for human Hepatocyte Nuclear Factor 6 (HNF6) (AID 2282952); conditions: HepG2 Attagene cis-factorial HNF6 reporter transcription; actives raise or lower the signal
In short: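 HepG2 cells transiently transfected with cis-element-driven multiple reporter transcription units, dosed 24 h; reporter mRNA quantified by RT-PCR, FAM primer extension, HpaI digestion and capillary electrophoresis; bidirectional fit versus DMSO baseline.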

[8] = biological target: Heat shock factor protein 1 (Homo sapiens) (UniProt Q00613); assay: ATG_HSE_CIS: Attagene CIS-FACTORIAL HepG2 Assay for human Heat Shock Transcription Factor 1 (HSE) (AID 2282953); conditions: HepG2 HSE cis-reporter, Attagene RNA transcription; actives raise or lower the signal
In short: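 After a 24 h incubation with test chemical, transfected HepG2 cells were harvested for RNA; reporter transcripts were measured by RT-PCR and capillary electrophoresis. Values reflect gain or loss of signal relative to DMSO.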

[9] = ATG_MRE_CIS: Attagene CIS-FACTORIAL HepG2 Assay for human Metal Responsive Element (MRE) (AID 2282954); conditions: HepG2 MRE cis-reporter transcription, Attagene multiplex; actives raise or lower the signal
In short: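 HepG2 cells transiently transfected with cis-element-driven reporter units; mRNA measured 24 h after dosing. Reporter transcripts quantified by RT-PCR, FAM labelling, HpaI digestion and capillary electrophoresis; bidirectional fit versus DMSO.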

[10] = biological target: Paired box protein Pax-6 (Homo sapiens) (UniProt P26367); assay: ATG_Pax6_CIS: Attagene CIS-FACTORIAL HepG2 Assay for human Paired Box 6 (PAX6) (AID 2282956); conditions: HepG2 CIS-FACTORIAL PAX6 reporter transcription, RNA readout; actives raise or lower the signal
In short: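 HepG2 cells transiently transfected with cis-promoter-driven multiplexed reporter units sensing endogenous transcription factor activity; 24 h chemical exposure. Reporter mRNA quantified by RT-PCR, 6-FAM labelling, HpaI digestion and capillary electrophoresis; bidirectional fit versus DMSO baseline.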

[11] = ATG_PXRE_CIS: Attagene CIS-FACTORIAL HepG2 Assay for human Pregnane X Receptor Element (PXRE) (AID 2282957); conditions: HepG2 Attagene CIS-FACTORIAL PXRE reporter, mRNA; actives raise or lower the signal
In short: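 HepG2 cells transiently transfected with cis-regulated multiple reporter transcription units; endogenous factor activity measured as reporter mRNA 24 h after dosing. RT-PCR, fluorescent primer extension, HpaI digestion, capillary electrophoresis; bidirectional fit versus DMSO baseline.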

[12] = ATG_PPRE_CIS: Attagene CIS-FACTORIAL HepG2 Assay for human Peroxisome Proliferator-activated Response Element (PPRE) (AID 2282958); conditions: HepG2 PPRE cis-element reporter, Attagene transcription factor profiling; actives raise or lower the signal
In short: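 Cells are first transfected transiently with the multiplexed reporter library, then dosed for 24 h. Total RNA is reverse-transcribed, amplified, fluorescently end-labeled and HpaI-cut before capillary electrophoresis; activity is fitted bidirectionally against DMSO controls.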

[13] = ATG_RORE_CIS: Attagene CIS-FACTORIAL HepG2 Assay for human RAR-related Orphan Receptor Element (RORE) (AID 2282959); conditions: HepG2 Attagene cis-factorial RORE reporter, mRNA; actives raise or lower the signal
In short: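 Cells were HepG2 carrying transfected cis-regulated reporter constructs, dosed for 24 hours. Total RNA was reverse-transcribed and reporter cDNA amplified, fluorescently labeled and sized by capillary electrophoresis. Activity was fitted bidirectionally relative to DMSO.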

[14] = ATG_Sox_CIS: Attagene CIS-FACTORIAL HepG2 Assay for human SRY-box transcription factor (SOX) (AID 2282960); conditions: HepG2 Attagene cis-factorial SOX reporter, mRNA; actives raise or lower the signal
In short: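 Transient MRTU transfection of HepG2; 24 h compound incubation; TriZol RNA, oligo(dT) RT, PCR, 6-FAM primer extension, HpaI cut, CE. Bidirectional fit, DMSO = baseline.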

[15] = biological target: Transcription factor Sp1 (Homo sapiens) (UniProt P08047); assay: ATG_Sp1_CIS: Attagene CIS-FACTORIAL HepG2 Assay for human Specificity Protein 1 (Sp1) (AID 2282961); conditions: HepG2 Sp1 cis-reporter transcription, actives raise or lower the signal
In short: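 Endogenous Sp1 activity was gauged in human liver HepG2 cells bearing transfected reporter units under a cis-regulating promoter. After 24 h dosing, reporter mRNA was quantified by RT-PCR with capillary electrophoresis, and activity fitted bidirectionally versus DMSO.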

[16] = ATG_SREBP_CIS: Attagene CIS-FACTORIAL HepG2 Assay for human Sterol Regulatory Element Binding (SREBP) (AID 2282962); conditions: HepG2 Attagene cis-factorial SREBP reporter, mRNA; actives raise or lower the signal
In short: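 HepG2 cells transiently transfected with multiplexed cis-promoter reporter units sensing endogenous transcription factors; reporter mRNA measured 24 h after dosing by RT-PCR, 6-FAM labeling, HpaI digestion and capillary electrophoresis. Bidirectional fit versus DMSO.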

[17] = biological target: Signal transducer and activator of transcription 3 (Homo sapiens) (UniProt P40763); assay: ATG_STAT3_CIS: Attagene CIS-FACTORIAL HepG2 Assay for human Signal Transducer and Activator of Transcription 3 (STAT3) (AID 2282963); conditions: HepG2, Attagene cis-factorial STAT3 reporter transcription; actives raise or lower the signal
In short: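 HepG2 cells transiently transfected with multiple cis-element-driven reporter units report endogenous transcription factor activity. After 24 h compound exposure, reporter mRNA is measured by RT-PCR, 6-FAM labelling, HpaI digestion and capillary electrophoresis. Fitted bidirectionally versus DMSO.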

[18] = ATG_TA_CIS: Attagene CIS-FACTORIAL HepG2 Assay for human TA Basal Promoter (AID 2282964); conditions: HepG2 Attagene CIS-factorial TA basal promoter reporter; actives raise or lower the signal
In short: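 Multiplexed mRNA reporter assay, HepG2, 24 h. Reporter cDNA amplified, 6-FAM primer-extended, HpaI-cut, CE-sized; DMSO = negative control and baseline.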

[19] = ATG_TCF_b_cat_CIS: Attagene CIS-FACTORIAL HepG2 Assay for human T-Cell-Factor with beta-catenin (TCF/b-cat) (AID 2282965); conditions: HepG2 TCF/beta-catenin cis-reporter transcription, actives raise or lower the signal
In short: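 HepG2 cells transiently transfected with cis-promoter-driven multiplexed reporter units; reporter mRNA measured 24 h after dosing by RT-PCR, FAM labelling, HpaI digestion and capillary electrophoresis. Bidirectional fitting relative to DMSO baseline.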

[20] = ATG_PBREM_CIS: Attagene CIS-FACTORIAL HepG2 Assay for human Phenobarbital-responsive Enhancer Module (PBREM) (AID 2282955); conditions: HepG2 PBREM cis-reporter, Attagene multiplexed transcription; actives raise or lower the signal
In short: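 Fluorescence of labelled reporter cDNA fragments, resolved by capillary electrophoresis, gives mRNA induction in transfected HepG2 cells treated for 24 h; DMSO serves as negative control and baseline.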

Measured: AC50

Bile acid receptor (Homo sapiens), sequence (Q96RI1 whole entry, looked up): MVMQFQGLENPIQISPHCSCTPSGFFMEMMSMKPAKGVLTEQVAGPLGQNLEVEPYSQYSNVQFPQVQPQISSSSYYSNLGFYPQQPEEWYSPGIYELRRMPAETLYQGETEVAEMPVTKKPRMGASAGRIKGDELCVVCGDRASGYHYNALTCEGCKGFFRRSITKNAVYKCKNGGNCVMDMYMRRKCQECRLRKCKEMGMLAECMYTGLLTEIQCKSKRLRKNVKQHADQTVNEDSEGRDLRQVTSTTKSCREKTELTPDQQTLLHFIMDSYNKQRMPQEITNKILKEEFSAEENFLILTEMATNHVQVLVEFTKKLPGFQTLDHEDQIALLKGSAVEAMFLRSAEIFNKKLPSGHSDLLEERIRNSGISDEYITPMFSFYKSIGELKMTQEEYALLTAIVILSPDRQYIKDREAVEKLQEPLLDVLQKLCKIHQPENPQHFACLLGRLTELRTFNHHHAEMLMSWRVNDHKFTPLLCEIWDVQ
Transcription factor Sp1 (Homo sapiens), sequence (P08047 whole entry, looked up): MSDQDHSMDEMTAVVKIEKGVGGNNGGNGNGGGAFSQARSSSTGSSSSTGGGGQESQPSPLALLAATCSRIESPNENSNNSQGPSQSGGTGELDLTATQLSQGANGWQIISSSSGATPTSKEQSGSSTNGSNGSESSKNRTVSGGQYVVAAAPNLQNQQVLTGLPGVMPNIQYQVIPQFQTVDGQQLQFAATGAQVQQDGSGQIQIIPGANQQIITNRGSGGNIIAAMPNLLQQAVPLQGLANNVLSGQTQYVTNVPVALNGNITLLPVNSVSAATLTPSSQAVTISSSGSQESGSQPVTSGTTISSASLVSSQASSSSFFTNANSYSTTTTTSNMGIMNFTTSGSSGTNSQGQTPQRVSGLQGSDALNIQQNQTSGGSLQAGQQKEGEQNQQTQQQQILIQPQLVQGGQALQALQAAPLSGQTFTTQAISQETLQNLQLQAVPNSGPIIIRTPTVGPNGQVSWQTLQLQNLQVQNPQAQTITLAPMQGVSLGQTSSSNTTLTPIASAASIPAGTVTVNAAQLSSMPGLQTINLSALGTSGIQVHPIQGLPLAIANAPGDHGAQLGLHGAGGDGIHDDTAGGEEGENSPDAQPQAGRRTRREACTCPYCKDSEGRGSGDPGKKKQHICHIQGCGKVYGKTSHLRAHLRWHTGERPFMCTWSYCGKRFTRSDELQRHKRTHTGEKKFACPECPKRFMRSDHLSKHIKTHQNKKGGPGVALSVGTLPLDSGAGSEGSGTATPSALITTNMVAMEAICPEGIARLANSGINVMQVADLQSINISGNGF
Paired box protein Pax-6 (Homo sapiens), sequence (P26367 whole entry, looked up): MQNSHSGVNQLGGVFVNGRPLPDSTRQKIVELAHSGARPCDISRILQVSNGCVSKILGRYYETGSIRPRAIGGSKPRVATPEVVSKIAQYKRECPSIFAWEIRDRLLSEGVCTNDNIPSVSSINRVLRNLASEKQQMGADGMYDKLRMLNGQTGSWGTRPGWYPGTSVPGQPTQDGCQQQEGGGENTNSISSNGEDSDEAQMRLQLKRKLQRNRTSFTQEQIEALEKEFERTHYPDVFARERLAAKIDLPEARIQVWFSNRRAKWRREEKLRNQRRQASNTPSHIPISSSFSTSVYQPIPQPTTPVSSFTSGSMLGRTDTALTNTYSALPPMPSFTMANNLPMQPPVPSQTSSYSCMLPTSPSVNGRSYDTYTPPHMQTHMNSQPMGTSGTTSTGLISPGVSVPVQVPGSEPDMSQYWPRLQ
Signal transducer and activator of transcription 3 (Homo sapiens), sequence (P40763 whole entry, looked up): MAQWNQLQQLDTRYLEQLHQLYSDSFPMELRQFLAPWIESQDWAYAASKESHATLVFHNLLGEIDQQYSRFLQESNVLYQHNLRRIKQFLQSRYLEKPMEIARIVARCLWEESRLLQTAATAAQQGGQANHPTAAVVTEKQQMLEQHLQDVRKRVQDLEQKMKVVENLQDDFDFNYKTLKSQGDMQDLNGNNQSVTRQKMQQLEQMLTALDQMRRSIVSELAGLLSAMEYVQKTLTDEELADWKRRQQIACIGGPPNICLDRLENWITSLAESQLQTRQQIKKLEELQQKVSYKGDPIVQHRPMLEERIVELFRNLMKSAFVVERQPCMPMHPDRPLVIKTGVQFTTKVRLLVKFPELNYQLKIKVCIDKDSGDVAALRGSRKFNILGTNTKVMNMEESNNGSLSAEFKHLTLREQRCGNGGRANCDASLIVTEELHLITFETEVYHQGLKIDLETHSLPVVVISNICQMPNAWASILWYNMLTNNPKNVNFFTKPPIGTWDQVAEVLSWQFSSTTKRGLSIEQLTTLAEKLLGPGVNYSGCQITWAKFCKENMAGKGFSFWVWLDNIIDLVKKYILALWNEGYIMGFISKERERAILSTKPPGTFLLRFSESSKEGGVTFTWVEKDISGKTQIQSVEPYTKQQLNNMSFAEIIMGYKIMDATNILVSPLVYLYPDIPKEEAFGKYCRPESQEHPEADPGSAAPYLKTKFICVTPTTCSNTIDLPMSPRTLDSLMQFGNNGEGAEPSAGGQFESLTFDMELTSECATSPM
Hypoxia-inducible factor 1-alpha (Homo sapiens), sequence (Q16665 whole entry, looked up): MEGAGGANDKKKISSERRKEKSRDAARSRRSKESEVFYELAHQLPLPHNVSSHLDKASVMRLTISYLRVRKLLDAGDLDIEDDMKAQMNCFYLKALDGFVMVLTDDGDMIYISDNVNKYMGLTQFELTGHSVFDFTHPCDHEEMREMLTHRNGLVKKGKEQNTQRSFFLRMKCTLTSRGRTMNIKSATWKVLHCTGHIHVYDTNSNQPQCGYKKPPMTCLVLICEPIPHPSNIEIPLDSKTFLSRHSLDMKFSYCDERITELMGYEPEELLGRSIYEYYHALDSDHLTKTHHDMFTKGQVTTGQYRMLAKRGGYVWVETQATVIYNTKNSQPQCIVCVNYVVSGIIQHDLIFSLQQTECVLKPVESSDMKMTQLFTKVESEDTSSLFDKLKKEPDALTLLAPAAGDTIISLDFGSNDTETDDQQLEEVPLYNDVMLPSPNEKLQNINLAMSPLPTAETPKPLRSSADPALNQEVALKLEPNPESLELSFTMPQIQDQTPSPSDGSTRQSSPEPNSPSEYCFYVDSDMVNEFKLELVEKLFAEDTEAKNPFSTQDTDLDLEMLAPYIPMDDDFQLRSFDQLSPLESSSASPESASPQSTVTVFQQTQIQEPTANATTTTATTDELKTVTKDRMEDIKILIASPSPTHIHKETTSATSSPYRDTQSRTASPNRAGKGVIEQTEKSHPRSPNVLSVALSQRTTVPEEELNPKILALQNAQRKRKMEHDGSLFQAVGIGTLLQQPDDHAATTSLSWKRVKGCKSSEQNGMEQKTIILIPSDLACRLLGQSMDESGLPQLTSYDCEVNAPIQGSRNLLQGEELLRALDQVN
Hepatocyte nuclear factor 6 (Homo sapiens), sequence (Q9UBC0 whole entry, looked up): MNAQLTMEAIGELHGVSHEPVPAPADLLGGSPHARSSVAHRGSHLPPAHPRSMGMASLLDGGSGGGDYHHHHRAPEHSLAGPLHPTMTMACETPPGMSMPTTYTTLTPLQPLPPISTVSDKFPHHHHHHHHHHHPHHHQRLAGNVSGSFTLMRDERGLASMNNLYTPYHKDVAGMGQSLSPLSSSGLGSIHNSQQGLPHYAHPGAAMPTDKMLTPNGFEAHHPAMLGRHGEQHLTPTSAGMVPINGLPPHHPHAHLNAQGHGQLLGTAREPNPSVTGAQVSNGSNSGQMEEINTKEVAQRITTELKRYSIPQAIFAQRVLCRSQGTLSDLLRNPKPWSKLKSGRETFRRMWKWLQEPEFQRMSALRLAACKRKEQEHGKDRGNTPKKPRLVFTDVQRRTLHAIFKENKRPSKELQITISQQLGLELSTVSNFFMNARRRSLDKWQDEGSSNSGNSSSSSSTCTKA
Heat shock factor protein 1 (Homo sapiens), sequence (Q00613 whole entry, looked up): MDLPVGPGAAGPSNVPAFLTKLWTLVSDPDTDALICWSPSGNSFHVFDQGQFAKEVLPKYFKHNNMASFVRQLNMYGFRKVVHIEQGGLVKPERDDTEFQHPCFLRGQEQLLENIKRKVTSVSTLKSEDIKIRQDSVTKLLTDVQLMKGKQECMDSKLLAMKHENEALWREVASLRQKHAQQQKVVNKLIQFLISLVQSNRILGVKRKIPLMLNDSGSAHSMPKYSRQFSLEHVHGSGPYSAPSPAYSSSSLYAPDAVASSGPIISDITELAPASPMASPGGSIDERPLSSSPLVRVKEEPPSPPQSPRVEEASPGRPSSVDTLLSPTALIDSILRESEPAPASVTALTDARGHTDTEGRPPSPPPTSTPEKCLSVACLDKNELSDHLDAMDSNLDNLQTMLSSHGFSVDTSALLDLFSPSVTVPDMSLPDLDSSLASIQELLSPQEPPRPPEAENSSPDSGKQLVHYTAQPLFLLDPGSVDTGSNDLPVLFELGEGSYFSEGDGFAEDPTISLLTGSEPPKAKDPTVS

Clc1cc(Cl)c(-c2c(Cl)c(Cl)cc(Cl)c2Cl)cc1Cl
active: [9] 29.1 µM | [11] 3.45 µM | [15] 50 µM | [16] 50 µM
not listed: [20]
inactive: all other assays above

Nc1ccc(Cl)c([N+](=O)[O-])c1
active: [11] 37.6 µM
not listed: [20]
inactive: all other assays above

CC(=O)CC(=O)Nc1ccccc1
active: [6] 24.2 µM
not listed: [11] | [13] | [20]
inactive: all other assays above

Cc1cc(=O)oc2cc(N(C)C)ccc12
not listed: [12] | [16] | [20]
inactive: all other assays above

CC1CC(O)CC(C)(C)C1 (centres undefined)
not listed: [8] | [11]
inactive: all other assays above

[Cl][Au]([Cl])[Cl]
not listed: [12] | [20]
inactive: all other assays above

NC1CCCCC1N (centres undefined)
not listed: [8]
inactive: all other assays above

COC(C)(C)CC(C)=O
active: [11] 34.4 µM
not listed: [9] | [13] | [19]
inactive: all other assays above

CS(C)=O
not listed: [16] | [20]
inactive: all other assays above

CCC(Cl)C(Cl)C(Cl)CC(Cl)C(Cl)C(C)Cl (centres undefined)
active: [1] 10.5 µM | [9] 74 µM
not listed: [11] | [20]
inactive: all other assays above

Cc1c(Cl)cccc1[N+](=O)[O-]
not listed: [11] | [17] | [20]
inactive: all other assays above

C=COCCOCCOC=C
not listed: [8] | [12]
inactive: all other assays above

CC(C)c1ccccc1O
active: [11] 81.1 µM
not listed: [12] | [16] | [20]
inactive: all other assays above

CCCC(C)C(O)CC (centres undefined)
not listed: [12] | [17] | [20]
inactive: all other assays above
